Reference: the supplement of paper PMC10849652
For part of these data: Targets with a hit are over-represented here; the source holds about 7,900 in all. For part of these data: About 0.6% of all pairs of compound and target were hits. For part of these data: Targets with a hit are over-represented here; the source holds about 8,800 in all. For part of these data: About 0.5% of all pairs of compound and target were hits.

Legend:
[1] = compound: C1=CC=C(C=C1)[C@H](COC2=CC3=C(C=C2)NC(=O)N3)NC(=O)C4=CC=CN(C4=O)CC5=CC(=C(C=C5)F)F; assay: log2 fold change, soluble protein after heating vs DMSO (PISA); higher = thermal stabilisation; K562 lysate, 10 uM; active = over 0.2 and 3.5 SD of the protein, either way, in both replicates (recomputed)
Outline: (§1)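 Soluble protein was defined as the supernatant remaining after 21,000xg for 90 min, following pooling of heated aliquots and adjustment to 0.5% NP-40 at 4°C. Before that, crude K562 extract at 1 mg/mL protein in PBS pH 7.4 with 1 mM MgCl2 was treated with 10 μM compound for 30 min and heated for 3 min across 48°C-58°C. Quantification used TMTpro 16plex LC-MS/MS with channel sums equalised, and values are log-two fold changes in thermal stability relative to solvent controls from duplicates.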

[2] = compound: CC1=C(SC2=C1C(=N[C@H](C3=NN=C(N32)C)CC(=O)N)C4=CC=C(C=C4)Cl)C; assay: as above
Outline: as §1

[3] = compound: Cc1sc2c(c1C)C(c1ccc(Cl)cc1)=N[C@@H](CC(=O)OC(C)(C)C)c1nnc(C)n1-2; assay: as above
Outline: as §1

[4] = compound: c1ccc([C@@H]2C[C@H]2NC2CCNCC2)cc1; assay: as above
Outline: as §1

[5] = compound: CC1=C2C(=CC=C1)N=C(N(C2=O)C3=CC=CC=C3C)CN4C=NC5=C(N=CN=C54)N; assay: as above
Outline: as §1

[6] = compound: C1=CC=C(C=C1)[C@H](COC2=CC3=C(C=C2)NC(=O)N3)NC(=O)C4=CC=CN(C4=O)CC5=CC(=C(C=C5)F)F; assay: log2 fold change, soluble protein after heating vs DMSO (PISA); higher = thermal stabilisation; K562 cells, 10 uM, 30 min; active = over 0.2 and 3.5 SD of the protein, either way, in both replicates (recomputed)
Outline: (§2)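 Aliquots of K562 cells (2×10^6 cells/mL) treated with 10 μM compound for 30 min were heated for 3 min over 48°C-58°C. After pooling and extraction in PBS with 0.5% NP-40 at 4°C, soluble protein from a 21,000xg, 90 min spin was quantified by TMTpro 16plex LC-MS/MS with channel sums equalised. Thermal stability is expressed against control samples, from duplicates, as a log2 fold change.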

[7] = compound: CC1=C(SC2=C1C(=N[C@H](C3=NN=C(N32)C)CC(=O)N)C4=CC=C(C=C4)Cl)C; assay: as above
Outline: as §2

[8] = compound: CC1=C2C(=CC=C1)N=C(N(C2=O)C3=CC=CC=C3C)CN4C=NC5=C(N=CN=C54)N; assay: as above
Outline: as §2

[9] = compound: Cc1sc2c(c1C)C(c1ccc(Cl)cc1)=N[C@@H](CC(=O)OC(C)(C)C)c1nnc(C)n1-2; assay: as above
Outline: as §2

[10] = compound: c1ccc([C@@H]2C[C@H]2NC2CCNCC2)cc1; assay: as above
Outline: as §2

Measured: log2 fold change

AP5B1 (UniProt Q2VPB7)
inactive: [1] 0.079 | [2] -0.023 | [3] -0.044 | [4] -0.003

ANXA2 (UniProt H0YL33)
inactive: [1] 0.079 | [2] -0.079 | [3] -0.135 | [4] 0.466

ACAT1 (UniProt P24752)
inactive: [1] -0.007 | [2] 0.029 | [5] -0.016 | [3] 0.031 | [4] 0.024

ACLY isoform 2 (UniProt P53396)
inactive: [1] 0.099 | [2] -0.01 | [5] 0.023 | [4] -0.325

ALG13 isoform 2 (UniProt Q9NP73)
inactive: [4] -0.109

ARHGEF2 (UniProt V9GYF0)
inactive: [5] 0.098 | [3] 0.105

AK4 (UniProt P27144)
Chain of UniProt P27144 (P27144 whole entry, looked up): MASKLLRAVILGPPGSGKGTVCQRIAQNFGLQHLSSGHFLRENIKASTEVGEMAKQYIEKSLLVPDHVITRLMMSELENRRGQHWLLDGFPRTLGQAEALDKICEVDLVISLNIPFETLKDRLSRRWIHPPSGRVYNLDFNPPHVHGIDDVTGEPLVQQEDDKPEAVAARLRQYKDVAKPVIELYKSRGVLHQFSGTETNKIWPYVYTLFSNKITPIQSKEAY
inactive: [1] 0.025 | [2] -0.038 | [5] 0.059 | [3] 0.024 | [4] 0.026

ACAT1, A0A5F9ZHJ0
inactive: [4] -0.06

ACVR1 (UniProt Q04771)
inactive: [1] -0.052 | [2] -0.055 | [3] -0.102 | [4] -0.126

YES1 (UniProt P07947)
inactive: [6] 0.025 | [7] -0.056 | [8] 0.126 | [9] -0.005 | [10] -0.038

ZNF579 (UniProt Q8NAF0)
inactive: [6] 0.05 | [7] -0.074 | [8] -0.025 | [9] 0.151 | [10] -0.147

ALKBH7 (UniProt Q9BT30)
inactive: [3] -0.012 | [4] -0.014

ZDHHC5 (UniProt Q9C0B5)
Chain of UniProt Q9C0B5 (Q9C0B5 whole entry, looked up): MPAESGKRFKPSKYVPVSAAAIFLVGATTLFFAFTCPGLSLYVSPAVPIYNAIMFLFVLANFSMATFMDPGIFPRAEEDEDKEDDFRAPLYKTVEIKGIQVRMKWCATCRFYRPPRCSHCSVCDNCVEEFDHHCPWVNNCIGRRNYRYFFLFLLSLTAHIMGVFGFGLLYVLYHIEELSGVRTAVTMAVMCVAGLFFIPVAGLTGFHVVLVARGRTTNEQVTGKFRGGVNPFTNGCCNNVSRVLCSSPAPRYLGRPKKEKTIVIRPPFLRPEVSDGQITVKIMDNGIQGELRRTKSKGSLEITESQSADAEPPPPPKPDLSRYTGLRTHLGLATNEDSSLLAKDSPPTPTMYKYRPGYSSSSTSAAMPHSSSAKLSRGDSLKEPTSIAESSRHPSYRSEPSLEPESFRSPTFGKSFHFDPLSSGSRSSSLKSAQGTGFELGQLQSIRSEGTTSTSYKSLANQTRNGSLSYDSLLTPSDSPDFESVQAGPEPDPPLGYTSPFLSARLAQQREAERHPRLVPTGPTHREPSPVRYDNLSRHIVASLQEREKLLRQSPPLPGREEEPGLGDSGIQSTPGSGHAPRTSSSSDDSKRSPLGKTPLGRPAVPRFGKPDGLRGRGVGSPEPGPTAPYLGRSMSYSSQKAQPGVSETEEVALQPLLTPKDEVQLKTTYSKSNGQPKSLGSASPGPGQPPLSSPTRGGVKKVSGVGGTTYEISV
inactive: [6] 0.015 | [7] 0.007 | [8] 0.04 | [9] -0.013 | [10] 0.077

AGPAT2 (UniProt O15120)
inactive: [5] -0.11 | [4] 0.034

ACYP2 (UniProt P14621)
inactive: [1] -0.061 | [2] -0.032 | [5] 0.011 | [4] 0.118

ANKRD44 isoform 2 (UniProt Q8N8A2)
Chain of UniProt Q8N8A2 (Q8N8A2 whole entry, looked up): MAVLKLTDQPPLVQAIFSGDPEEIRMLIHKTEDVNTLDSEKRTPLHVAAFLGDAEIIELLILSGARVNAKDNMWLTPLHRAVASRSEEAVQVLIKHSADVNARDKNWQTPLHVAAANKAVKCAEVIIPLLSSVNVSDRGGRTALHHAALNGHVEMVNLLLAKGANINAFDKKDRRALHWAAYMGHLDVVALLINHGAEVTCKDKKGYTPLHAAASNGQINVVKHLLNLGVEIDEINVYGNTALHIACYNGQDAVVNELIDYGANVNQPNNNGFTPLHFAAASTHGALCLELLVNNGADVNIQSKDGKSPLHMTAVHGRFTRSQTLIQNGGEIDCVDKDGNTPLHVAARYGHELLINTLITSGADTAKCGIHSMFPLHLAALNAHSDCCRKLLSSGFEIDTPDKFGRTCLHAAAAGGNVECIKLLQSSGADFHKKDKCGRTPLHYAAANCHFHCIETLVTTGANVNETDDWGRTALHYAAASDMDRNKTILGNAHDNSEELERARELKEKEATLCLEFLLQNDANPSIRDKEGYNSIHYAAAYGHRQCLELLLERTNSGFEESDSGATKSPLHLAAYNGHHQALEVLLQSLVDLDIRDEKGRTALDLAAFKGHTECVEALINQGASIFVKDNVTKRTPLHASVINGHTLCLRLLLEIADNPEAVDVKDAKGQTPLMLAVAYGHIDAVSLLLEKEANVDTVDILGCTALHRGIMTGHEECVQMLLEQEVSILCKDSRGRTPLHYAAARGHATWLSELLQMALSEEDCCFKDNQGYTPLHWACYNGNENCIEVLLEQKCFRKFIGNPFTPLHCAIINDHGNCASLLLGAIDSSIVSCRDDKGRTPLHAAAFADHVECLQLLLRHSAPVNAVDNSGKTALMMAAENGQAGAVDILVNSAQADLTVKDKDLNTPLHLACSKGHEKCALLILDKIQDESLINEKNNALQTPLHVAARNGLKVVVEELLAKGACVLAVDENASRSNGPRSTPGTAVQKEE
active: [4] -1
inactive: [1] -0.032 | [2] -0.045 | [5] 0.019

ANP32E isoform 3 (UniProt Q9BTT0)
inactive: [1] 0.003 | [2] 0.09 | [5] 0.015 | [4] -0.39

ANKRD30A (UniProt Q9BXX3)
inactive: [1] -0.04 | [2] -0.051 | [3] -0.03 | [4] 0.064

YIPF5 isoform 3 (UniProt Q969M3)
Chain of UniProt Q969M3 (Q969M3 whole entry, looked up): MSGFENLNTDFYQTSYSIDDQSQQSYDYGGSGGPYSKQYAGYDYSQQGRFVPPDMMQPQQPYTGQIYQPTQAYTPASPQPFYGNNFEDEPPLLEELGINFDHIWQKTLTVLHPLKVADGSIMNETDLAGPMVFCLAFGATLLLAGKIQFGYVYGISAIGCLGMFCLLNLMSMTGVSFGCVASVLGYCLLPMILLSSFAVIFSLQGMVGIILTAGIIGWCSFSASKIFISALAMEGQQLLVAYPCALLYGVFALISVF
inactive: [6] 0 | [7] 0.025 | [8] 0.018 | [9] 0.002 | [10] 0.08

AIF1L (UniProt Q9BQI0)
inactive: [1] 0.072 | [2] -0.031 | [3] 0.049 | [4] -0.022

AGGF1 (UniProt Q8N302)
inactive: [1] 0.042 | [2] 0.049 | [5] 0.024 | [4] -0.149

AP3D1 isoform 2 (UniProt O14617)
inactive: [5] -0.009 | [4] 0.061

ZNF239 (UniProt Q16600)
inactive: [6] -0.17 | [7] -0.151 | [8] -0.06 | [9] -0.082 | [10] 0.06

ABRACL (UniProt Q9P1F3)
inactive: [1] 0.052 | [2] -0.221 | [3] 0.054 | [4] 0.075

APAF1 (UniProt O14727)
inactive: [1] -0.013 | [2] 0.004 | [5] 0.022 | [3] 0.012 | [4] 0.02

ZC3H18 (UniProt Q86VM9)
inactive: [6] 0.032 | [7] -0.031 | [8] 0.035 | [9] 0.021 | [10] 0.047

AMDHD2 (UniProt Q9Y303)
inactive: [5] 0.039 | [4] 0.095

YAE1 (UniProt Q9NRH1)
inactive: [6] -0.021 | [7] -0.111 | [8] 0.016 | [9] -0.014 | [10] 0.095

ALDH18A1 isoform 2 (UniProt P54886)
inactive: [5] 0.229 | [3] -0.068

YLPM1 (UniProt P49750)
inactive: [6] -0.092 | [7] 0.11 | [8] 0.104 | [9] 0.005 | [10] -0.052

YOD1 (UniProt Q5VVQ6)
inactive: [6] -0.071 | [7] 0.035 | [8] 0.063 | [9] -0.005 | [10] 0.046

ZBTB21 (UniProt Q9ULJ3)
Chain of UniProt Q9ULJ3 (Q9ULJ3 whole entry, looked up): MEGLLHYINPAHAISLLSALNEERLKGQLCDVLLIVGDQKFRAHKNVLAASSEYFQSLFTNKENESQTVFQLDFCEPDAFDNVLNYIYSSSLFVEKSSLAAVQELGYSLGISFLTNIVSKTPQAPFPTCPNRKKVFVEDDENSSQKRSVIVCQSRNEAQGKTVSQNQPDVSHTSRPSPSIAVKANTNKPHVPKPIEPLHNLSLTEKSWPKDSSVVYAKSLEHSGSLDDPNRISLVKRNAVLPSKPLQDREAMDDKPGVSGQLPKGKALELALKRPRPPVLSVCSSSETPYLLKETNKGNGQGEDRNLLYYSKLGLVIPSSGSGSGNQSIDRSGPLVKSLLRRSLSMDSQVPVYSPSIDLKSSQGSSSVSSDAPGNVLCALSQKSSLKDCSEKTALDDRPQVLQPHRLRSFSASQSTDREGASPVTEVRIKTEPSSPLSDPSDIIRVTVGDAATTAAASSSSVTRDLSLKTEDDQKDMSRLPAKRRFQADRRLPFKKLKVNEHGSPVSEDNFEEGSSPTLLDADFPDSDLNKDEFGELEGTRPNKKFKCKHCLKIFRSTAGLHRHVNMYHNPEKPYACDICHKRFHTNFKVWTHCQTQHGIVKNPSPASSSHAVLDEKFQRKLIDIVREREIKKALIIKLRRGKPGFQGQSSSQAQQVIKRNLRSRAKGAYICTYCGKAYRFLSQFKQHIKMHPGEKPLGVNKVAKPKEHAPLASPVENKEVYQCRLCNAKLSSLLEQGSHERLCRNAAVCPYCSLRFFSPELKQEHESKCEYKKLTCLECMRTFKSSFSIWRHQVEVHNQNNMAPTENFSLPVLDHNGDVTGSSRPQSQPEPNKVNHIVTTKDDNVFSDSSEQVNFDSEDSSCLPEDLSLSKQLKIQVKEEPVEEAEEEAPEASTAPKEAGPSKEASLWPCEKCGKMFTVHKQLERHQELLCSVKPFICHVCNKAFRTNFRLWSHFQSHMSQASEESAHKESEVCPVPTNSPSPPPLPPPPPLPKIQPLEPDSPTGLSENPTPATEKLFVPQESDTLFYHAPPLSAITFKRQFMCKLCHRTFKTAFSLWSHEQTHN
inactive: [6] -0.215 | [7] -0.152 | [8] 0.058 | [9] 0.244 | [10] 0.006

ZWILCH (UniProt Q9H900)
inactive: [6] -0.077 | [7] 0.036 | [8] 0.063 | [9] 0.037 | [10] 0.002

ZADH2 (UniProt Q8N4Q0)
inactive: [6] 0.012 | [7] -0.039 | [8] -0.076 | [9] -0.026 | [10] 0.008

ZNF512 (UniProt Q96ME7)
inactive: [7] -0.117 | [10] -0.363

ZMYM3 (UniProt Q14202)
inactive: [6] -0.03 | [7] 0.055 | [8] -0.02 | [9] 0.043 | [10] 0.103

ZDHHC7 isoform 2 (UniProt Q9NXF8)
inactive: [7] 0.088 | [8] 0.131 | [9] 0.135 | [10] 0.081

YWHAB (UniProt P31946)
inactive: [6] -0.024 | [7] 0.024 | [8] -0.01 | [9] -0.004 | [10] -0.03

ZBTB43 (UniProt O43298)
inactive: [6] -0.105 | [7] 0.013 | [8] 0.055 | [9] -0.097 | [10] -0.08

ZDHHC20 (UniProt Q5W0Z9)
Chain of UniProt Q5W0Z9 (Q5W0Z9 whole entry, looked up): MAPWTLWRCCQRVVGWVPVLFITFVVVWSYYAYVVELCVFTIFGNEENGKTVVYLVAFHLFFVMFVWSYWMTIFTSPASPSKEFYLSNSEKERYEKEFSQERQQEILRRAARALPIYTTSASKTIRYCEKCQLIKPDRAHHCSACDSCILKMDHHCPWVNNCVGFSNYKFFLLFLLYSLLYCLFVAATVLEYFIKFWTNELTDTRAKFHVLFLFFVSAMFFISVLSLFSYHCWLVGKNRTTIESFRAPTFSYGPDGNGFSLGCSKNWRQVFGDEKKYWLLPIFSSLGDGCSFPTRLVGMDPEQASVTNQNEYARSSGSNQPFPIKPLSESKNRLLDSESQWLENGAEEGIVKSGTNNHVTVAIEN
inactive: [6] -0.023 | [7] -0.001 | [8] -0.047 | [9] -0.061 | [10] 0.067

YWHAZ (UniProt P63104)
Chain of UniProt P63104 (P63104 whole entry, looked up): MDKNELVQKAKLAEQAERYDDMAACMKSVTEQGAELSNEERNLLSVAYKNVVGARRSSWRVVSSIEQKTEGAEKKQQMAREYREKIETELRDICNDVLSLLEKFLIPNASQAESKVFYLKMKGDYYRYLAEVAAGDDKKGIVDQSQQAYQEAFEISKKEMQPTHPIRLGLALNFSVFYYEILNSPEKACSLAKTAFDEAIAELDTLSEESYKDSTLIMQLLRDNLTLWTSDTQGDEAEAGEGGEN
inactive: [6] -0.012 | [7] 0.035 | [8] -0.031 | [9] -0.033 | [10] -0.025

ZMYM1 (UniProt Q5SVZ6)
inactive: [6] 0.077 | [7] 0.082 | [8] -0.144 | [9] -0.012 | [10] -0.011

YBX1 (UniProt P67809)
inactive: [6] 0.105 | [7] -0.228 | [8] -0.143 | [9] 0.115 | [10] 0.052

ZNF217 (UniProt O75362)
active: [10] 0.306
inactive: [6] -0.017 | [7] 0.048 | [8] 0.163 | [9] -0.003

ZNF622 (UniProt Q969S3)
inactive: [6] -0.028 | [7] 0.033 | [8] 0.073 | [9] -0.016 | [10] -0.049

ZNF580 (UniProt Q9UK33)
inactive: [8] -0.16 | [9] 0.029

ZNF609 (UniProt O15014)
inactive: [6] 0.035 | [7] -0.008 | [8] 0.148 | [9] 0.14 | [10] 0.073

ZDHHC8 isoform 3 (UniProt Q9ULC8)
inactive: [6] 0.105 | [9] 0

YWHAQ (UniProt P27348)
Chain of UniProt P27348 (P27348 whole entry, looked up): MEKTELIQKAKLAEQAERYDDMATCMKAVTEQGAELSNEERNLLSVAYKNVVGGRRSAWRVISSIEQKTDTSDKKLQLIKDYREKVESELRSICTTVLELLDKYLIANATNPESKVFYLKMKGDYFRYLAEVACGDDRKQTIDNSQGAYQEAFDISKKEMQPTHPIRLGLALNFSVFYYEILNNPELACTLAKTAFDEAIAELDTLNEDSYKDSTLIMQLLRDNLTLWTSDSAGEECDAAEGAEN
inactive: [6] -0.031 | [7] 0.009 | [8] -0.152 | [9] -0.089 | [10] -0.083

ZFPL1 (UniProt O95159)
inactive: [6] 0.09 | [7] 0.084 | [8] 0.063 | [9] -0.042 | [10] -0.032

YIPF6 (UniProt Q96EC8)
Chain of UniProt Q96EC8 (Q96EC8 whole entry, looked up): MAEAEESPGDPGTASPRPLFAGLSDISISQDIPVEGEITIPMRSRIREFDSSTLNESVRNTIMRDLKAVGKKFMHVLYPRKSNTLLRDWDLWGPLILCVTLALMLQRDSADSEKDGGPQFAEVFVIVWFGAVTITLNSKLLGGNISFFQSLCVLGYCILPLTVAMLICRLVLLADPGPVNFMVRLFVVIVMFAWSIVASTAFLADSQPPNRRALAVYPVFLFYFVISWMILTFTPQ
inactive: [6] 0.062 | [7] -0.04 | [8] 0.114 | [9] 0.103 | [10] 0.015

ZCCHC17 (UniProt Q9NP64)
inactive: [8] -0.124

YIPF4 (UniProt Q9BSR8)
inactive: [6] -0.027 | [7] 0.001 | [8] -0.019 | [9] 0.027 | [10] 0.046

YWHAZ (UniProt E7ESK7)
inactive: [6] 0.066 | [7] 0.009 | [9] 0.083 | [10] 0.052

ZBTB17 isoform 2 (UniProt Q13105)
inactive: [6] -0.08 | [9] -0.019

ZMAT2 (UniProt Q96NC0)
inactive: [6] 0.029 | [7] -0.025 | [8] -0.009 | [9] -0.042 | [10] -0.016

ZYG11B (UniProt Q9C0D3)
inactive: [6] 0.057 | [7] 0.086 | [8] 0.011 | [9] -0.02 | [10] 0.044

ZCCHC9 (UniProt Q8N567)
inactive: [6] 0.173 | [7] -0.074 | [8] -0.202 | [9] 0.222 | [10] 0.023

ZC3HC1 (UniProt Q86WB0)
Chain of UniProt Q86WB0 (Q86WB0 whole entry, looked up): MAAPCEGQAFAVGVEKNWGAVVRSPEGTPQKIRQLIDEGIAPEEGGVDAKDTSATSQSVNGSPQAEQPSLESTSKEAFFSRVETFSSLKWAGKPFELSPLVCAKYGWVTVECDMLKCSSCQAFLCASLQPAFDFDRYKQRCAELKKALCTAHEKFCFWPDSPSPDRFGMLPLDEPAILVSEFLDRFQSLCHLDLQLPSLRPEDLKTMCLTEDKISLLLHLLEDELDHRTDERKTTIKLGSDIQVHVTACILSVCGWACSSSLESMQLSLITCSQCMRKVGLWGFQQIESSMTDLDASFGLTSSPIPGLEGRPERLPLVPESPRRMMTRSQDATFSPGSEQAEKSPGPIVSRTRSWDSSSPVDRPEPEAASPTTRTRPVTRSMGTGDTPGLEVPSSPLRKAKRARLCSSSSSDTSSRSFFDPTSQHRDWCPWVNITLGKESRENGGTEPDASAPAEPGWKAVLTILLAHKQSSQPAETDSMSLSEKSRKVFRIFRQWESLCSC
inactive: [6] -0.091 | [7] 0.07 | [8] 0.1 | [9] -0.032 | [10] -0.018

YY1 (UniProt P25490)
inactive: [6] 0.013 | [7] -0.006 | [8] -0.033 | [9] -0.015 | [10] 0.084

YPEL5 (UniProt P62699)
Chain of UniProt P62699 (P62699 whole entry, looked up): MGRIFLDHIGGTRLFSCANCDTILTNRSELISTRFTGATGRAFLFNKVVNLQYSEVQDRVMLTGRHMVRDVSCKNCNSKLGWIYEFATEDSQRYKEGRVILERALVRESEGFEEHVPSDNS
inactive: [6] -0.066 | [7] 0.044 | [8] 0.016 | [10] -0.081
